U2OS ROS induce: inducers of reactive oxygen species in cancer cells | ROS induction (% of piperlongumine), % at 10 µM | 2% of 46,000 active | U2OS ROS induction, H2DCF-DA fluorescence | AID 624156; in the data active = ROS induction above about 79%, passing the limit was not always enough;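 note: 0% = DMSO vehicle median and 100% = reference compound median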
An asterisk follows results filed as active. The entries come from a sample that favours hits as a whole.

SMILES	U2OS ROS induce
C=CCNC(=O)[C@@H]1[C@H]2C(=O)O[C@H](c3ccccc3)[C@H](c3ccccc3)N2[C@H](c2ccccc2OCCO)[C@@]12C(=O)Nc1ccc(C#Cc3ccc(OC)cc3)cc12	25
C[C@H]1CN([C@@H](C)CO)C(=O)c2cc(NC(=O)Nc3cccc4ccccc34)ccc2O[C@@H]1CN(C)C(=O)Nc1ccc2c(c1)OCO2	-1
Cc1nc(-c2sc3ccc(Cl)cc3c2C)cs1	-3
CC(C)(C)n1nc2c(c1NC(=O)c1ccc(Cl)cc1)CSC2	7
O=C(O)c1cnn2c(C(F)(F)F)cc(-c3ccco3)nc12	-13
COc1cc(-c2noc(-c3c(-c4ccccc4Cl)noc3C)n2)cc(OC)c1OC	117*
CCC12CN(S(=O)(=O)c3ccccc3)CC(CC)(CN(S(=O)(=O)c3ccccc3)C1)C2=O	-9
C[C@@H]1CN([C@H](C)CO)C(=O)Cc2cc(NC(=O)Cc3ccccc3)ccc2O[C@@H]1CN(C)CC1CCCCC1	23
Cc1ccc(N2CCN(/N=C\C=C\c3ccccc3)CC2)cc1	6
O=C(Nc1ccc2nn(-c3ccccc3)nc2c1)C(c1ccccc1)c1ccccc1	10
CC(NS(=O)(=O)c1ccc(C(C)(C)C)cc1)C1C2CC3CC(C2)CC1C3 (configuration not stated)	-2
CCN(CC)c1ccc(-c2cc(C(=O)O)c3c(ccc4ccccc43)n2)cc1	440*
O=C(COc1ccc(Cl)cc1)Nc1ccc2nc3n(c(=O)c2c1)CCCCC3	6
C[C@@H]1CCCCO[C@H](CN(C)CC2CCCCC2)[C@@H](C)CN([C@H](C)CO)C(=O)c2cc(NS(=O)(=O)c3ccccc3)ccc2O1	119*
Cc1c(C#N)c2nc3ccccc3n2c(=O)/c1=C/Nn1cnnc1	-2
CC(=O)Nc1ccc(C(=O)Nc2cccc(NC(=O)c3ccco3)c2)cc1	4
CC1CCCCN1C(=O)c1cc2nc(-c3ccc(Cl)cc3)cc(C(F)(F)F)n2n1 (configuration not stated)	-2
Cc1ccc(-c2nnc(N3CCOCC3)c3ccccc23)cc1S(=O)(=O)NC(C)(C)CO	-7
O=C(O)C1CCC(CNCc2c(Cl)cccc2Cl)CC1 (configuration not stated)	-14
C[C@H]1CN([C@@H](C)CO)C(=O)Cc2cc(N(C)C)ccc2O[C@@H]1CN(C)Cc1ccc(C(=O)O)cc1	113*
CCNc1nc(NCC)nc(SCCOc2ccc(Br)cc2)n1	14
COc1cc2c(cc1OC)CN(C(=O)[C@H]1[C@@H]3C(=O)O[C@@H](c4ccccc4)[C@@H](c4ccccc4)N3[C@@H](c3ccccc3OCCO)[C@]13C(=O)Nc1ccc(C#CCCO)cc13)CC2	120*
Cc1ccc(N2C(=O)CSC2c2ccccc2C(F)(F)F)cc1C (configuration not stated)	-9
C[C@H](CO)N1C[C@H](C)[C@@H](CN(C)Cc2ccc(C(F)(F)F)cc2)Oc2ccc(NC(=O)Cc3cn(C)c4ccccc34)cc2C1=O	109*
C=CCNC(=O)[C@H]1[C@@H]2C(=O)O[C@@H](c3ccccc3)[C@@H](c3ccccc3)N2[C@@H](c2ccccc2OCCO)[C@]12C(=O)Nc1ccc(C#CCCO)cc12	72
SMILES	U2OS ROS induce
C[C@@H]1CN([C@H](C)CO)C(=O)c2cccc(NC(=O)c3ccc(-c4nccs4)cc3)c2O[C@@H]1CN(C)Cc1ccc(-c2ccccc2)cc1	32
O=c1oc2cc(O)ccc2cc1-c1nc2ccccc2s1	149*
COc1ccc([Si](C)(C)[C@@H]2[C@@H](CCO)O[C@]3(C(=O)N(Cc4ccccc4)c4ccc(N5CCOC5=O)cc43)[C@H]2C)cc1	15
O=C1CCCc2c1cc(C(=O)Nc1ccccc1)c(=O)n2-c1ccccc1	-7
COCCOC(=O)N1C(=O)[C@@]2(c3cc(C#CC4=CCCCC4)ccc31)[C@H](C(=O)NC[C@H](O)c1ccccc1)[C@H]1C(=O)O[C@H](c3ccccc3)[C@H](c3ccccc3)N1[C@@H]2c1ccccc1OCCO	65
C[C@H](CO)N1C[C@H](C)[C@H](CN(C)CC2CCCCC2)Oc2ccc(NC(=O)C3CCCCC3)cc2CC1=O	6
Cc1cc(I)ccc1NC(=O)c1ccc(C(C)(C)C)cc1	7
O=C(NC1CCCC1)C1CCN(S(=O)(=O)c2ccc3nc(-c4ccccc4)[nH]c3c2)CC1	3
CCOC(=O)c1cccc(NC(=O)c2ccc(-c3ccccc3)s2)c1	17
CCNc1nc(NC(C)(C)C)nc(N(C#N)CC(=O)OC)n1	-45
O=C(NO)c1cccc(C(=O)N/N=C/c2cn(Cc3ccccc3)c3ccccc23)c1	10
CSCCn1c(-c2ccccc2)cc(C(=O)N2CCCC2)c1C	-2
C[C@H]1CN([C@@H](C)CO)C(=O)c2cccc(NC(=O)c3ccc(-c4nccs4)cc3)c2O[C@@H]1CN(C)Cc1ccc(C(=O)O)cc1	-10
CCOC(=O)c1cnc2c(-c3ccccc3)cnn2c1C	45
Cc1cccc(C)c1NC(=O)C1(N(C)C(=O)CSc2nc3ccccc3o2)CCCCC1	0
CCOC(=O)c1sc2nc(SCC(=O)c3ccc(Br)cc3)n(N)c(=O)c2c1C	-3
CC1=NN(c2ccccc2)C(=O)C1C=NC1CCS(=O)(=O)C1 (configuration not stated)	-16
CC/C=C\C/C=C\C/C=C\C/C=C\C/C=C\C/C=C\CCC(=O)O	-6
Cc1nn(CCCC(=O)N(C)Cc2ccccc2)c(=O)c2cc3sccc3n12	2
COc1cc2c(cc1OC)CN(C(=O)[C@@H]1[C@H]3C(=O)O[C@H](c4ccccc4)[C@H](c4ccccc4)N3[C@H](c3ccc(O)cc3)[C@@]13C(=O)Nc1ccccc13)CC2	48
C[C@H](CO)N1C[C@H](C)[C@H](CN(C)Cc2ccc3c(c2)OCO3)Oc2ccc(NC(=O)CCCCCC(=O)Nc3ccccc3N)cc2C1=O	-5
COC(=O)C(CC#Cc1ccc2c(c1)[C@]1(C(=O)N2)[C@H](c2ccc(O)cc2)N2[C@H](c3ccccc3)[C@H](c3ccccc3)OC(=O)[C@H]2[C@@H]1C(=O)N1CCCCCCC1)C(=O)OC	40
C[C@H]1CN([C@@H](C)CO)C(=O)c2cc(NC(=O)Nc3cccc4ccccc34)ccc2O[C@@H]1CN(C)C(=O)Nc1ccc(C(F)(F)F)cc1	80*
C=CCNc1ncnc2c1c(-c1ccccc1)cn2-c1cccc(C)c1	39
COc1ccc(CC(=O)Nc2cccc(-c3nnc(-c4ccc(C)cc4)o3)c2)cc1OC	13
SMILES	U2OS ROS induce
O=C(O)C1CC(=O)N(Cc2ccccc2)C1c1ccccc1 (configuration not stated)	-8
C[C@@H]1CCCCO[C@@H](CN(C)C(=O)c2ccccc2)[C@@H](C)CN([C@H](C)CO)C(=O)c2cc(NC(=O)Nc3cccc4ccccc34)ccc2O1	-22
COCCOC(=O)N1C(=O)[C@@]2(c3cc(C#CCNC(N)=O)ccc31)[C@H](C(N)=O)[C@H]1C(=O)O[C@H](c3ccccc3)[C@H](c3ccccc3)N1[C@@H]2c1ccccc1OCCO	17
C[C@@H]1CCCCO[C@@H](CN(C)S(=O)(=O)c2ccc(F)cc2)[C@@H](C)CN([C@H](C)CO)C(=O)c2cc(NC(=O)Nc3ccc(F)cc3)ccc2O1	7
CC(C)NC(=O)N(C)C[C@@H]1OCCCC[C@@H](C)Oc2ccc(NS(C)(=O)=O)cc2C(=O)N([C@H](C)CO)C[C@@H]1C	-14
Cc1ccc(S(=O)(=O)Nc2ccc3c(c2)CC(=O)N([C@H](C)CO)C[C@@H](C)[C@H](CN(C)S(=O)(=O)c2cccs2)O3)cc1	9
COc1ccc(NC(=O)Nc2ccc3c(c2)C(=O)N([C@H](C)CO)C[C@H](C)[C@@H](CN(C)Cc2ccccc2)OCCCC[C@@H](C)O3)cc1	6
O=C(CSc1ncnc2c1nnn2Cc1ccccc1)NCc1ccccc1	25
C=C1C(=O)O[C@H]2[C@H]1C[C@H](OC(=O)/C(C)=C\C)/C(C)=C\CC[C@@]1(C)O[C@@H]21	139*
Cc1[nH]c(-c2ccc(F)cc2)cc1C(=O)NC1CCCCC1	-21
Cc1cccc(CN2C(=O)/C(=C\c3ccc(C(=O)N4CCCC4)cc3)Oc3ccccc32)c1	14
COC(=O)CCCCCCC(=O)N/N=C/c1c(F)c(F)c(F)c(F)c1F	266*
CC1(C)COC(CC(=O)c2ccncc2)=N1	3
CCC(C)NC(=O)c1nn(C)c2c1COc1ccccc1-2 (configuration not stated)	4
Cc1cc2c(cc1S(=O)(=O)N1CC(C)CC(C)C1)OCC(=O)N2 (configuration not stated)	85*
O=S(=O)(Nc1ccc(-c2nc3cccnc3s2)cc1)c1ccccc1	1
CC(=O)N1CCN(c2ccc([N+](=O)[O-])c(NCc3cccnc3)c2)CC1	40
COc1cccc(NC(N)=O)c1	-5
CCC(=O)c1cn(S(=O)(=O)c2ccc(C)cc2)c2ccccc12	14

High-throughput results (PubChem BioAssay)
